The text below walks through data of PubChem BioAssay AID624296 (National Center for Advancing Translational Sciences (NCATS), 2012).

The campaign covered roughly 350,000 compounds. About 9,900 (2.8%) were called active. Roughly 15% stayed inconclusive and do not appear here. Calls come from the whole dose curve; as a rule, active = well fitted activation curve with a large enough effect; inconclusive = small, poorly fitted or top-dose-only effect; inactive = no such curve, though single readings can be large or run the other way. The entries come from a sample that favours actives as a whole.
Potency is the fitted concentration of half-maximal effect.

A short description of the test: A quantitative high throughput screen for small molecules that induce DNA re-replication in MCF 10a normal breast cells. For activity, positive = re-replication: % of control where 0% means no effect. Note: nearly all actives have a fitted effect of over 50% in size. Particulars: MCF 10A DNA re-replication, Hoechst nuclear intensity, 48 h; series mostly up to 46.1 µM; activity, positive = re-replication: at the top concentration.
On to `Cc1ccc(OCCCC(=O)Nc2ccc3c(c2)OCCO3)cc1`, for which the “activity, positive = re-replication” value was -1.53% (inactive).

As for `COC(=O)c1cc(-c2cccs2)nc2ccccc12`, the “activity, positive = re-replication” value is -1.79% (inactive).

As to `O=C(O)/C=C/c1cn(-c2ccccc2)nc1-c1cccs1`, the “activity, positive = re-replication” value was -0.193% (inactive).

With `CCOC(=O)C1=CN(Cc2ccc(Br)cc2)S(=O)(=O)N(C)C1C` (stereo unspecified), the “activity, positive = re-replication” value was -10.6% (inactive).

Consider `Cc1nnnn1/C(=C\c1ccccc1)C(=O)OCC(=O)N1CC2(C)CC1CC(C)(C)C2` (stereo unspecified), for which the Potency was 16.4 µM (active).

`Cc1cc(C)n(CC(O)CN(c2ccccc2)S(=O)(=O)c2ccc3ccccc3c2)n1` (stereo unspecified): the “activity, positive = re-replication” value was 3.27% (inactive).

As for `CCCc1nc2oc3c(OCC)ncnc3c2c2c1COC(C)(C)C2`, the “activity, positive = re-replication” value was 27.7% (inactive).

In the case of `O=C(Cn1cc(/C=N/NC(=O)c2cccc(C(F)(F)F)c2)c2ccccc21)Nc1ccc(F)cc1`, the Potency was 20.6 µM (active).

As to `COc1cc(-c2c(-c3ccc4c(c3)OCO4)noc2C)ccc1F`, the Potency is 20.6 µM (active).

For the compound `COc1ccc(CNC(=O)[C@H](Cc2c[nH]c3ccccc23)NC(C)=O)cc1OC`, the “activity, positive = re-replication” value was -1.5% (inactive).

Take `COc1cc(NC(=O)c2ccccc2NS(=O)(=O)c2ccc(Cl)s2)cc(OC)c1`: the Potency was 14.6 µM (active).

Regarding `Cc1cc(NC(=O)c2cc3ccccc3o2)no1`, the “activity, positive = re-replication” value is 1.92% (inactive).

Consider `Cc1onc(-c2c(F)cccc2Cl)c1C(=O)Nc1cccc(S(=O)(=O)N2CCCCC2)c1`, for which the Potency is 14.6 µM (active).

In the case of `COc1cccc(/C=C/C(=O)OCC(=O)N2CCN(c3ccccc3)CC2)c1`, the “activity, positive = re-replication” value is 5.15% (inactive).

As to `Cc1occc1C(=O)Nc1cccc(S(=O)(=O)N2CCOCC2)c1`, the “activity, positive = re-replication” value is 3.03% (inactive).

As for `O=C(C1=C[C@H](c2coc3ccccc3c2=O)C[C@H](OCc2ccc(CO)cc2)O1)N1CCOCC1`, the “activity, positive = re-replication” value is 12.5% (inactive).

On to `COC(=O)Cc1ccc(OC(=O)C2CCN(S(=O)(=O)c3ccc(OC)c(OC)c3)CC2)cc1`, for which the “activity, positive = re-replication” value was 3.06% (inactive).

Consider `CC(C)(C)Cc1nnc(NC(=O)c2cc(-c3ccccc3)nc3ccccc23)s1`, for which the “activity, positive = re-replication” value was 19.2% (inactive).

In the case of `FC(F)(F)c1ccc(-c2cccc3c2C2CC3CCN2Cc2ccccc2)cc1` (stereo unspecified), the “activity, positive = re-replication” value was 2.26% (inactive).

For the compound `O=C(Nc1ccccc1N1CCOCC1)c1ccncc1`, the “activity, positive = re-replication” value was -0.281% (inactive).

For the compound `Cc1ccc(CNC(=O)COc2ccc3c(c2)CCC3)cc1`, the “activity, positive = re-replication” value is 10.2% (inactive).

Take `CCN(CC)S(=O)(=O)c1ccc(Cl)c(NC(=O)c2ccncc2)c1`: the “activity, positive = re-replication” value was 0.731% (inactive).

For `Cc1c(Cl)cccc1NC(=O)CC1SC(=NCC2CCCO2)NC1=O` (stereo unspecified), the “activity, positive = re-replication” value is 7.01% (inactive).

Turning to `Cn1c(=O)c2c(ncn2CC(COCc2ccccc2Cl)OCc2ccccc2Cl)n(C)c1=O` (stereo unspecified), the Potency was 13 µM (active).

As to `COc1cc2c(cc1OC)CN(C(=O)c1cc(=O)c3ccccc3o1)CC2`, the Potency was 10.3 µM (active).

For the compound `Cc1cccc(NC(=O)CN2C(=O)c3ccccc3C2=O)c1C`, the “activity, positive = re-replication” value is 14.4% (inactive).

`O=C(c1[nH]ncc1-c1ccc(Cl)cc1)C1CO1` (stereo unspecified): the Potency was 3.66 µM (active).

With `O=C(Nc1ccccc1N1CCCCC1)c1ccc2nccnc2c1`, the Potency was 20.6 µM (active).

`CC(=O)c1sc(NC(=O)CCCOc2ccccc2C)nc1C`: the “activity, positive = re-replication” value is -8.51% (inactive).

Take `c1ccc(-c2ccc(OCCN3CCOCC3)cc2)cc1`: the “activity, positive = re-replication” value was 10.6% (inactive).

In the case of `CCc1noc(C)c1C(=O)Nc1nc2ccc(OC)cc2s1`, the “activity, positive = re-replication” value was -2.02% (inactive).

Take `Cc1ccc(S(=O)(=O)N2CCCCC2)cc1NC(=O)[C@@H]1CCCN1C(=O)c1cccs1`: the “activity, positive = re-replication” value was -5.26% (inactive).

For `COC1C(CO)OC(n2cnc3c(=S)nc(N)[nH]c32)C1O` (stereo unspecified), the “activity, positive = re-replication” value was 11.1% (inactive).

Regarding `COc1ccc(Cl)cc1NC(=O)CN1CCN(C(=O)N2CCOCC2)CC1`, the “activity, positive = re-replication” value was -0.173% (inactive).

On to `Cc1ccc(C(=O)OCC(=O)NCc2cc(C)c(O)c(C)c2)cc1S(=O)(=O)N1CCCCC1`, for which the “activity, positive = re-replication” value was -4.83% (inactive).

With `Cc1c(/C=N\NC(=O)c2cc3ccccc3o2)c2ccccc2n1C`, the Potency is 6.51 µM (active).

For `CSc1ccc(S(=O)(=O)NCC(=O)OCC(=O)NC2(C#N)CCCCC2)cc1[N+](=O)[O-]`, the “activity, positive = re-replication” value is -9.34% (inactive).

For `O=C1NCC(c2ccccc2)(c2ccccc2)C(=O)N1`, the “activity, positive = re-replication” value is -6.97% (inactive).

`Cc1ccc(S(=O)(=O)n2oc(=O)c(C3CCCCC3)c2N)cc1`: the “activity, positive = re-replication” value is -4.25% (inactive).

Turning to `Cc1ccc(NC(=O)c2sc3nc(N)c(C#N)cc3c2N)cc1`, the “activity, positive = re-replication” value was 99% (inactive).

For `NC(=O)C1CCN(C(=O)c2ccc(F)c(S(=O)(=O)N3CCOCC3)c2)CC1`, the “activity, positive = re-replication” value is -3.07% (inactive).

In the case of `Cc1ccc(CCC(=O)Nc2ncc(Cc3cc(Cl)ccc3Cl)s2)o1`, the Potency was 1.16 µM (active).

Turning to `COc1cccc(CNC(=O)CN2C(=O)NC(Cc3ccccc3)(c3ccccc3)C2=O)c1` (stereo unspecified), the “activity, positive = re-replication” value is -0.149% (inactive).

Regarding `O=C(c1cccnc1)N(Cc1ccccc1)C(=O)c1cccnc1`, the “activity, positive = re-replication” value was -18.6% (inactive).

In the case of `O=C(CN1C(=O)COc2ccccc21)NCCN1CCc2ccccc2C1`, the “activity, positive = re-replication” value is 1.31% (inactive).

Take `OC(COc1ccccc1)CN1CCN(c2cccc(Cl)c2)CC1` (stereo unspecified): the “activity, positive = re-replication” value was 6.13% (inactive).

Consider `COC(=O)C1=C(C)OC(N)=C(C#N)C1c1cc(OC)ccc1OC` (stereo unspecified), for which the “activity, positive = re-replication” value is -1.47% (inactive).

`O=C(/C=C/c1cn(-c2ccccc2)nc1-c1ccc2c(c1)OCCO2)NCCCN1CCOCC1`: the “activity, positive = re-replication” value is 10% (inactive).

Take `CCOC(=O)c1sc(=NC(=O)c2ccc(Br)cc2)n(C)c1C`: the “activity, positive = re-replication” value was -1.22% (inactive).

On to `Cc1nnc2n1N=C(c1ccccc1)CS2`, for which the “activity, positive = re-replication” value is 1.39% (inactive).

Consider `COc1ccc(S(=O)(=O)N2CCOCC2)cc1NC(=O)CSc1nnc(NC2CC2)s1`, for which the “activity, positive = re-replication” value is 0.0251% (inactive).
